Screens: PubChem, National Center for Advancing Translational Sciences (NCATS)
KDM5B inhibitor: KDM5B demethylase inhibition; Q9UGL1; Potency, µM (doses to about 57.7 µM), actives largely listed as inhibitors; AID 1347165; KDM5B demethylase, FDH-coupled NADH fluorescence (FDH is formaldehyde dehydrogenase); 2.6% of 220,000 active; active means well fitted inhibition curve with a large enough effect; inconclusive means small, poorly fitted or top-dose-only effect; inactive means no such curve, though single readings can be large or run the other way; further: potency means the concentration at half of the fitted maximal effect; 0% is about no effect; nearly all actives have a fitted effect of over 70% in size
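Compound dilutions met 200 nM (final) KDM5BΔAP for 10 min at room temperature before substrate addition. The substrate mix held 12.5 µM H3K4me3 with cofactors 25 µM α-ketoglutarate and 50 µM Fe²⁺. NADH signal gain over 30 min defined activity.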
IP6K1 inh: inhibitors of human IP6K1; IP6K1 kinase, ADP-Glo luminescence, 2 h; stronger effect = lower value; activity change, % (series mostly up to about 58 µM); 0.81% of 140,000 active; AID 1645851; in the data active means activity change below about -25%; further: on the % scale 0 is the no-effect control and ±100 the full control effect
Target sequence (Q92551 whole entry, looked up): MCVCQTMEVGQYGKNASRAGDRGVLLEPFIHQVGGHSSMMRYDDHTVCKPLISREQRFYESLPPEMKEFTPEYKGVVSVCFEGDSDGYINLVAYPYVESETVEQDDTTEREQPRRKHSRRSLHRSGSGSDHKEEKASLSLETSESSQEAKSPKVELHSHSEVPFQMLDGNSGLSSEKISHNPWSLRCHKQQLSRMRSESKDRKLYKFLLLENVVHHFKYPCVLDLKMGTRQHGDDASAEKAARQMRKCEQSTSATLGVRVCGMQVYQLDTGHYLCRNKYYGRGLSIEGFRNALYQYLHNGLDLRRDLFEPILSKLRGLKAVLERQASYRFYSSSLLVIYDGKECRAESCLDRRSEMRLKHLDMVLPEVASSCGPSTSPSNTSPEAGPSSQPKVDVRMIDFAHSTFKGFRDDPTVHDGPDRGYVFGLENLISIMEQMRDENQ
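ADP-Glo luminescence measures ADP made by human IP6K1 during a 2 h RT reaction with ATP/IP6 (mix at 1.3 mM/130 uM); top library doses 57.5 and 19.1 uM final.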
* = called active by the depositor; i = inactive; ? = inconclusive; nt = no result given. Most compounds without a hit are left out; they make up all but 2.7% or so of the library.

SMILES	KDM5B inhibitor	IP6K1 inh
O=C(c1cc(Br)cn2ccnc12)N1CCC(N2CCCCCC2=O)CC1	25.1µM*	-8.2
COc1ccc(F)cc1-c1ccc(CN2CCC(NC(=O)c3cccnc3)C2)cc1 (stereo unspecified)	nt	5.8
CC(=O)NC1(C)CCN(Cc2ccc(-c3cccc(Cl)c3)cc2)C1 (stereo unspecified)	?	-1.2
Cc1cnc(C)n1CC1CCN(S(=O)(=O)c2cccc(F)c2)CC1	i	-7.0
Cc1cn2nc(C(=O)NC(C)CCc3ccccc3)cc2c(N2CCCC2)n1 (stereo unspecified)	i	5.7
Cc1ccccc1-c1[nH]nc2ncc(-c3ccc(F)cc3)nc12	?	-5.8
O=C(c1cc(Br)cn2ccnc12)N1CCCC1	35.5µM*	-17.6
COC(=O)c1ccc(CNC(=O)c2ccc(C(C)C)cc2)cc1	i	nt
C[S+](=O)([O-])N1CC2(Cc3ccccc31)CN(C(=O)c1ccccc1Cl)C2	i	-6.7
CCCn1nc(C(=O)Nc2ccc(C(C)(C)C)cc2)c2ccccc2c1=O	i	nt
CC(NC(=O)CCC(=O)NCCc1ccc(Cl)cc1)C12CC3CC(CC(C3)C1)C2 (stereo unspecified)	i	nt
CN1CCCN(C(=O)CCC[C@@H]2[C@H]3CCCN4CCC[C@@H](CN2Cc2ccccc2)[C@@H]34)CC1	i	-6.3
Cc1ccc(S(=O)(=O)c2nnn3c2nc(N2CCN(c4cccc(C)c4C)CC2)c2ccccc23)cc1C	?	8.3
Cc1ccc(N2CCN(C(=O)c3cc4cc([N+](=O)[O-])ccc4oc3=O)CC2)cc1C	i	nt
N#Cc1cccc(-c2ccnc(N[C@H]3CO[C@H]4[C@@H]3OC[C@@H]4NC(=O)c3cccs3)n2)c1	31.6µM*	3.2
CN(C)c1cccc(-c2cnc(NC(=O)c3ccncc3)c3c2CCO3)c1	i	-19.5
O=c1[nH]nc(SCc2ncc(-c3cccc(Cl)c3)o2)n1C1CC1	i	nt
O=C1NCC2(CCN(c3nccc(CCC(F)(F)F)n3)CC2)O1	20µM*	-6.7
COc1ccccc1CNC(=O)C1CCCN1Cc1ccc(-c2cc(C)cc(C)c2)cc1 (stereo unspecified)	nt	-4.5
COc1cc(OC)cc(C(=O)NCCn2ccn3nc(-c4cccc(OC)c4)cc3c2=O)c1	?	-13.0
O=C(O)c1cc(-c2ccc(F)cc2)on1	i	nt
CCCn1c(N)c(N2CCOCC2)c(=O)n(CC(=O)NCc2ccc(C)cc2)c1=O	i	nt
CCn1ccc(C(=O)N2CCCC3(C2)Nc2cccnc2NC3=NCc2ccccc2)n1 (stereo unspecified)	28.2µM*	0.0
CCOc1ccc(NC(=O)CSC2=Nc3ccccc3C3=NC(CC(=O)NCc4ccco4)C(=O)N23)cc1 (stereo unspecified)	?	1.9
CCn1nc(C(=O)OC2CCCCC2)c2ccccc2c1=O	i	nt
SMILES	KDM5B inhibitor	IP6K1 inh
CC(C)=CC(=O)Nc1cc(Cl)cc(Cl)c1	i	nt
CCOCCn1c(Br)nc2c1c(=O)n(C)c(=O)n2C	i	nt
Cc1ccc(C(=O)NCCCNC(=O)c2cc3ccccc3[nH]2)cc1	i	nt
O=C(O)CCNS(=O)(=O)c1ccc(Cl)c(C(F)(F)F)c1	i	nt
COc1ccc(-c2ccc(C(=O)N3CCN([S+](=O)([O-])c4cccc(C(F)(F)F)c4)CC3)cc2)nn1	nt	-6.5
O=C(CC[C@@H]1CNC(=O)[C@@H]2C[C@H](NCc3ccccn3)CN12)NCc1ccccc1	25.1µM*	-7.4
CC(C)Cc1cc(CNc2nccc(-c3cc(C(=O)O)ccn3)n2)no1	31.6µM*	16.6
O=C(NC1CC1)c1ccc2nnc(-c3cccnc3)n2c1	112µM*	7.3
O=C(COc1ccccc1)N[C@H]1CO[C@H]2[C@@H]1OC[C@@H]2Nc1nccc(-c2cccc(F)c2)n1	i	-3.7
O=C1N(Cc2ccccc2F)CCOC12CCN(Cc1ccccc1F)CC2	15.8µM*	-4.9
O=C(CCC1CCCCC1)NCC1CCCO1 (stereo unspecified)	i	nt
COc1ccccc1NC(=O)Cn1ccc2ccc(Cl)cc21	i	nt
Cc1noc(C)c1-c1cc2c(c(-c3cnn(C)c3)c1)C(=O)N(C)C2	39.8µM*	11.8
O=C(c1ccnc2[nH]ccc12)N1CCOCC1	126µM*	17.4
O=C(NCc1nnc2c(-c3nc(C4CC4)no3)cccn12)c1ccc(F)c(Cl)c1	28.2µM*	19.5
Cc1cc(C)cc(Nc2nc(C)c(C(=O)N(C)C)s2)c1	i	nt
O=C(NCc1cccc(Cl)c1)c1cn2cc(-c3ccc(C(F)(F)F)cc3)sc2n1	nt	17.2
Cc1cn2nc(C(=O)NCc3ccc(Cl)cc3)cc2c(N2CCCC2)n1	31.6µM*	-9.0
COc1ccc(-c2ccc3nnc(CNC(=O)c4ccc[nH]4)n3n2)cc1	?	-10.7
N#Cc1cccc(NC(=O)O[C@@H]2CO[C@H]3[C@@H]2OC[C@@H]3Nc2nccc(-c3ccc4c(c3)OCO4)n2)c1	?	3.5
